Rows were chosen to be rich in hits. Some 10% of all compounds tested hit in one or more screens of this group.
G9a inh: inhibitors of human histone lysine methyltransferase G9a; Q96KQ7; G9a H3K9 monomethylation, AlphaScreen, 2 h; Potency, µM (highest dose often 102 µM), for inactives: top-dose activity, negative = inhibition, usual class: inhibitors; actives 8.8% (n = 350,000); further: on the % scale 0 is the no-effect control and ±100 the full control effect; nearly all actives have a fitted effect of over 75% in size
Target sequence (Q96KQ7 913-1193 limits assumed): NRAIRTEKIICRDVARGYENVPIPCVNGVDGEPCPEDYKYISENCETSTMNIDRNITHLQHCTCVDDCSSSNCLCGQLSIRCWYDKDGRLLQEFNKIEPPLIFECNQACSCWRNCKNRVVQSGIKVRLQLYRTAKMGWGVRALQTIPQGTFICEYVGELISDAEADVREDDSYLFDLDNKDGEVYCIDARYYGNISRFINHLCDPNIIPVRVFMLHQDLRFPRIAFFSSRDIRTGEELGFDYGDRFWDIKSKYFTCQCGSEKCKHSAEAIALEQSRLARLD
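Compounds were preincubated with 20 nM G9a for 15 min, after which biotinylated H3K9 peptide (500 nM) and SAM (20 uM) started a 2 h room-temperature reaction. Monomethylated product was quantified by antibody-based AlphaScreen chemiluminescence.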
L3MBTL1 block: inhibitors of human L3MBTL1; Q9Y468; actives 0.66% (n = 230,000); Potency, µM (doses to about 57.1 µM), inactives show top-dose activity, negative = inhibition, most hits filed as inhibitors; AlphaScreen L3MBTL1–H3K9me1 peptide binding; further: on the % scale 0 is the no-effect control and ±100 the full control effect; nearly all actives have a fitted effect of over 60% in size
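First, the protein-peptide complex forms for 30 min at room temperature (L3MBTL1 50 nM, biotinylated H3K9me1 peptide 75 nM). Next, compounds are pin-transferred and incubated 30 min. Finally, AlphaScreen beads are added and read after 30 min.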
JMJD2A Tudor inh: inhibitors of human JMJD2A Tudor domain. O75164. AlphaScreen JMJD2A-Tudor / H3K4me3 peptide binding. Potency, µM (highest dose often 114 µM), without a hit: top-dose activity change, negative = inhibition, usual class: inhibitors. actives 4.4% (n = 390,000); further: on the % scale 0 is the no-effect control and ±100 the full control effect; nearly all actives have a fitted effect of over 50% in size
BAZ2B inh: blocks human BAZ2B. Potency, µM (titrated, usually from 114 µM), without a hit: at the top dose activity change, negative = inhibition, hits mostly inhibitors. actives 4.4% (n = 360,000). AlphaScreen BAZ2B-H3K14Ac peptide displacement. Q9UIF8. AID 504333; further: on the % scale 0 is the no-effect control and ±100 the full control effect; nearly all actives have a fitted effect of over 60% in size
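Protein-peptide AlphaScreen: BAZ2B 50 nM, b-H3K14Ac 50 nM, 1x PBS pH 7.4 + 0.01% Tween-20. Preincubation 30 min RT; cpd 30 min RT (top 110 uM); beads 20 min RT, light-protected.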
HP1b binding inh: inhibitors of HP1-beta chromodomain binding to methylated histone tails; P83916; AlphaScreen HP1-beta / biotin-H3K9me3 peptide binding; actives 0.56% (n = 390,000); Potency, µM (doses to about 114 µM), for inactives: at the highest dose activity change, negative = inhibition, actives largely listed as inhibitors; AID 540317; further: nearly all actives have a fitted effect of over 70% in size
Target sequence (P83916 whole entry, looked up): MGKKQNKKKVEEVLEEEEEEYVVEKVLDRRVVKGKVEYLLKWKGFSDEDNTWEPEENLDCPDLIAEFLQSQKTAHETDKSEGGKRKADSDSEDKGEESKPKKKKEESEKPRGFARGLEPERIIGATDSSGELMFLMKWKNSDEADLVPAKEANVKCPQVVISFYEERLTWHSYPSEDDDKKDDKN
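AlphaScreen: HP1-beta (50 nM) preformed 30 min with biotin-H3(1-18)K9me3 peptide (50 nM) in PBS pH 7.4, 0.01% Tween-20. Compound added for 30 min at RT, then streptavidin donor/nickel chelate acceptor beads (10 ug/mL) for 30 min.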
GLS inh: inhibitors of human glutaminase (GLS) | GLS enzymatic activity, qHTS titration | Potency, µM (titrated, usually from 45.5 µM), for inactives: at the highest dose activity change, negative = inhibition, actives largely listed as inhibitors | actives 0.21% (n = 410,000); further: on the % scale 0 is the no-effect control and ±100 the full control effect
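hKGA in 45 mM KH2PO4 (pH 8.2), 0.02% Tween-20 with compound, then 1mM L-Glutamine (stock as added) plus glutamate oxidase/HRP/Amplex red coupling mix. Fluorescence read initially and after 30 min at RT; signal change reflects glutamate formation.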
Active calls of the source: *; ? = inconclusive; / = no result shown; ! = not confirmed by another sample; [ ] = dose if it differs, or a comment. The call rests on the fitted dose curve; in most records, active means well fitted curve in the direction sought with a large enough effect; inconclusive means small, poorly fitted or top-dose-only effect, or another doubt; inactive means no such curve, though single readings can be large; an effect the other way counts as inactive or inconclusive. Potency means the concentration at half of the fitted maximal effect.

SMILES | G9a inh | L3MBTL1 block | JMJD2A Tudor inh | BAZ2B inh | HP1b binding inh | GLS inh
COc1ccc2[nH]c(=O)c(-c3noc(-c4ccccc4)n3)cc2c1 | ? | -10% | ? | 50µM* | 43% | -22%
CCOc1ccc(-c2cn(-c3cccc(SC)c3)c(=O)[nH]2)cc1 | 28µM* | 0% | -8% | -7% | 33% | 8%
COc1ccc(C2=Nn3c(nnc3-c3ccccc3O)SC2)cc1OC | / | / | -9% | / | / | /
CCOC(=O)N1CCN(C(=O)COC(=O)C2CCN(S(=O)(=O)c3c(Cl)cccc3Cl)CC2)CC1 | 50µM* | 13% | -17% | 2% | 20% | -1%
O=C(CCSCc1ccccc1Cl)NCc1ccco1 | 22%[59 µM] | / | -2% | ? | 22% | 2%
COC(=O)c1cc(NS(=O)(=O)c2ccc(Cl)c(N3C(=O)c4ccc(C(=O)O)cc4C3=O)c2)cc(C(=O)OC)c1 | -112%[59 µM] | / | -18% | 0.79µM* | -5% | 0%
C=Cc1ccc(Cn2c(C(=O)O)c(CNCc3cc(OC)ccc3OC)c3ccc(C)cc32)cc1 | ? | / | -14% | -20% | 46% | -5%
C/C(=N\NC(=O)c1cccc(Br)c1)c1ccccn1 | 27% | / | 22µM* | 3.5µM* | 29% | -13%
COc1ccc(/C=N/NC(=O)C[n+]2ccccc2)c(OC)c1 | -19% | 2% | 3% | -13% | 41% | 1%
CC1CCCN(c2nc3ccccc3nc2C(C#N)S(=O)(=O)c2ccccc2)C1 (stereo unspecified) | ? | -6% | -17% | ? | 36% | 19%
CC(=O)c1ccc(NC(=O)c2cc(-c3ccc(Cl)c(Cl)c3)on2)cc1 | 7%[59 µM] | / | 9% | 2% | 28% | 1%
COc1cccc(NC(=O)c2sc3nc(C)c(C(=O)Nc4ccc(C)cc4C)c(-c4ccccc4Cl)c3c2N)c1 | -1%[59 µM] | / | 7% | -3% | 68% | -2%
O=C(c1ccc(-c2ccc([N+](=O)[O-])cc2)o1)N1CCCCCCC1 | -4%[12.7 µM] | -20% | 56µM* | 40µM* | ? | 6%
COCCNC(=O)[C@H]1C[C@@H]1[C@H](NP(=O)(c1ccccc1)c1ccccc1)c1ccccc1 | 56µM* | -14% | -11% | 0% | 38% | -4%
CCOc1ccc(-n2c(N)c(C(=O)N3CCN(C)CC3)sc2=S)cc1 | 45µM* | -11% | -29% | -35% | 22% | 16%
Cc1cc(=O)[nH]c2[nH][nH]c(=O)c12 | / | / | 6.3µM* | / | 8% | 2%
Cc1occc1C(=O)Nc1nn[nH]n1 | 45µM* | / | 45µM* | ? | 0% | 6%
CCN(CC)S(=O)(=O)c1cc(NC(=O)Cn2ncc(Cl)c(Cl)c2=O)ccc1C | 0% | 18µM* | -7%[11.4 µM] | -18% | 25% | 3%
Cc1nnnn1/C(=C\c1ccccc1)C(=O)OCC(=O)Nc1ccc(Cl)cc1F | 50µM* | 4% | -15% | -2% | 13% | 3%
COc1ccc(C2CC(c3ccccc3)Oc3ccc(OC)cc32)cc1 (stereo unspecified) | / | / | ? | / | 7% | /
Cc1ccccc1Cn1c(=O)n(CCc2ccccc2)c(=O)c2c(C)c(C)sc21 | -1%[59 µM] | / | 0% | -2% | 41% | -17%
Cc1ccccc1CN1CCN(CC(=O)NCc2ccccc2Cl)C1=O | -5%[59 µM] | / | -18% | -7% | -13% | -8%
Cc1c(NC(=O)Cc2cccs2)cccc1[N+](=O)[O-] | ? | -24% | -11%[57.1 µM] | 50µM* | 31% | -1%
O=C(NCc1ccccc1)c1ccc(-c2ccccc2C(F)(F)F)o1 | 40µM* | 14% | 17% | 9% | 63% | -9%
O=C(NCCN1CCOCC1)C1CCN(S(=O)(=O)N2CCCCC2)CC1 | -20% | -1% | -5% | -3% | 29% | -4%
SMILES | G9a inh | L3MBTL1 block | JMJD2A Tudor inh | BAZ2B inh | HP1b binding inh | GLS inh
COc1ccc(OCC(=O)N(C)Cc2ccccc2)cc1 | 21% | -3% | -17% | 3% | 40% | 2%
COc1ccc(-c2nc3cc(NC(=O)c4ccc(C)cc4)ccc3o2)cc1Cl | -34%[59 µM] | / | -9% | 2% | 20% | 9%
COc1ccc(-n2c(/C=C/c3ccccc3F)nc3cc(OC)c(OC)cc3c2=O)cc1Cl | -3%[59 µM] | / | -16% | 2% | 7% | -3%
c1ccc2c(CSc3nnc(-c4ccncc4)o3)cccc2c1 | 50µM* | -6% | -13% | 4% | -6% | 1%
S=C(Nc1cccc(Cl)c1)Nc1cccc2cnccc12 | ? | ? | ? | ? | ? | 6%
COc1ccccc1C1=Nn2c(nnc2-c2ccccc2O)SC1 | / | / | -12% | / | / | /
N#Cc1cc2c([nH]c1=S)CCCC2 | 1.4µM* | 4% | 3.5µM* | 32µM* | -28% | ?
CC(C)CN1CCC(C(=O)NCC2CCCO2)CC1 (stereo unspecified) | 10µM* | -8% | 7.1µM* | 56µM* | ? | 2%
COc1ccc(NS(=O)(=O)c2ccc(N3CCOCC3)c(NC(=O)c3ccccc3Cl)c2)cc1 | 13%[59 µM] | -9% | -28% | -5% | -1% | 4%
Cc1ccc(NC(=O)c2ccc(=O)n(Cc3ccccc3C)c2)c(C)c1 | 5%[59 µM] | / | -3% | 4% | 14%[57 µM] | 1%
O=C(c1ccccc1)N1CCN(Cc2cccc(Oc3ccccc3)c2)CC1 | 16µM* | 0% | 40µM* | 50µM* | -11% | 21%
Cc1cc(C)c2nc(N(CCN(C)C)C(=O)c3ccc4ccccc4c3)sc2c1 | 40µM* | / | 40µM* | ? | -12% | 5%
COc1cc(C(=O)Nc2ccc(NC(=O)c3ccccc3)nc2)cc(OC)c1OC | 17% | / | -6% | ? | 22% | -14%
CNc1c(NC(=O)c2ccc(OC)c(OC)c2)c(=O)oc2ccccc12 | 7%[59 µM] | / | -2% | 5% | 30% | -1%
Cn1cc(/C=N/NC(N)=S)c2ccccc21 | -12%[59 µM] | -6% | -25% | -32% | 23% | 26%
CC(COc1ccccc1)NN (stereo unspecified) | / | / | / | / | / | 4%
N=C1/C(=C/c2coc3ccccc3c2=O)C(=O)N=C2SC(c3ccco3)=NN12 | / | ? | ? | 71µM* | -33% | -39%

Screens: PubChem BioAssay, National Center for Advancing Translational Sciences (NCATS)
